Source: PubChem BioAssay
In the library only some 3.7% were active in any assay of this set; here they are far more common.
GLP1R inv ag = qHTS of GLP-1 Receptor Inverse Agonists (Inhibition Mode) | HEK293 GLP-1R CRE-luciferase, luminescence, 24 h; GLP-1R form is constitutively active | Potency, µM (titrated, usually from 38.3 µM), without a hit: at the top dose activity change, negative = inhibition, most hits filed as inhibitors | Glucagon-like peptide 1 receptor (Homo sapiens), P43220 | 410,000 tested, 1.6% active; also: % is scaled to controls: 0 for no effect and ±100 for the full control effect; nearly all actives have a fitted effect of over 55% in size
Target sequence (P43220 whole entry, looked up): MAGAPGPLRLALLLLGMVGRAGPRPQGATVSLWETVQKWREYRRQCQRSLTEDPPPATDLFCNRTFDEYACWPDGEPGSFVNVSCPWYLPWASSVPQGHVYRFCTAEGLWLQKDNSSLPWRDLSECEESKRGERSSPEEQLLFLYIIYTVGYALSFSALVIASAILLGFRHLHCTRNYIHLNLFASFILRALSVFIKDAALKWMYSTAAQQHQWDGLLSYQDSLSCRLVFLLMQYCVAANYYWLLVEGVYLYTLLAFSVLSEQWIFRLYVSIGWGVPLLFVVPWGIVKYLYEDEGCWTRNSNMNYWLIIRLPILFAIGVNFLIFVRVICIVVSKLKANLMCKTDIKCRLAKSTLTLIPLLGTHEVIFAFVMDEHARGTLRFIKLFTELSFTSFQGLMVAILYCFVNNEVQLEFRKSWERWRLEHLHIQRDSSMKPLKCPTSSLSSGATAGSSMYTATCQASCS
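Assay principle: reduced luminescence from a cAMP-responsive reporter in HEK293 cells co-expressing a constitutively active GLP-1R. Conditions: 24 hr compound incubation, 37 deg C, 5% CO2.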
GLP-1R agonist = qHTS of GLP-1 Receptor Agonists; HEK293 GLP-1R CRE-luciferase, luminescence, 4-6 h; cells express a hypersensitive GLP-1R form; Potency, µM (series often up to 45.6 µM), without a hit: at the top dose activation, most hits filed as activators; 380,000 tested, 0.007% active; also: % of control where 0% means no effect
TGFb inhibitor = qHTS for Inhibitors of TGF-b; HepG2 CAGA-GFP TGF-b/SMAD3 reporter, GFP fluorescence, 18 h; TGF-beta stimulated, 500 pg/mL final; Potency, µM (series often up to 46.1 µM), for the others: at the top dose activity, negative = inhibition, usual class: inhibitors; 410,000 tested, 1.2% active; also: % is scaled to controls: 0 for no effect and ±100 for the full control effect; nearly all actives have a fitted effect of over 65% in size
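HEPG2 CAGA-GFP cells (1000/well, DMEM with 1% FBS) were pre-incubated 2 h at 37 degrees C, given compound by pin tool, then stimulated with TGF-beta at 500 pg/mL final for 18 h before per-cell GFP fluorescence imaging.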
ATXN2 expr inh = Primary qHTS for Inhibitors of ATXN expression; HEK-293 ATXN2-luciferase reporter, luminescence, 24 h; Potency, µM (highest dose often 57 µM), for the others: at the top dose activity change, negative = inhibition, actives largely listed as inhibitors; 360,000 tested, 0.72% active; AID 1745845, 2022; also: % is scaled to controls: 0 for no effect and ±100 for the full control effect; nearly all actives have a fitted effect of over 55% in size
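qHTS (up to 57 uM final) was run with 24 h compound exposure of reporter cells at 37 °C. Each well was multiplexed: SteadyGlo luminescence measured ATXN2-luciferase expression after a fluorogenic Gly-Phe-AFC viability readout (25 uM final).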
S2 tox = Viability Counterscreen for Primary qHTS for Inhibitors of ATXN expression | 400,000 tested, 0.49% active | Potency, µM (series often up to 56.7 µM), usual class: cytotoxic | S2 cells (HEK-293 line with an ATXN2-luciferase reporter) viability, CellTiter-Fluor protease fluorescence, 24 h; also: nearly all actives have a fitted effect of over 40% in size
HepG2 viability = qHTS for Inhibitors of TGF-b: Cytotox Counterscreen. 410,000 tested, 0.76% active. HepG2 CAGA-GFP viability, ATP luminescence, 18 h. Potency, µM (series often up to 46.1 µM), for inactives: at the top dose activity change, negative = cytotoxicity, hits mostly cytotoxic
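CellTiter-Glo luminescence gave cytotoxicity after 18 hours at 37 degrees C. The cells were HepG2 CAGA-GFP in 1% FBS DMEM, stimulated with 500 pg/mL TGF-beta after compound addition. %Activity was normalised to no-cell wells (complete cell-killing) and DMSO (no toxicity), and curves were fitted and classified.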
The depositor's hits bear a star; i = inactive; ? = inconclusive; / = not tested or not shown. Calls follow the shape of the dose curve; as a rule, active = well fitted curve in the direction sought with a large enough effect; inconclusive = small, poorly fitted or top-dose-only effect, or another doubt; inactive = no such curve, though single readings can be large; an effect the other way counts as inactive or inconclusive. Potency is read from the fitted curve at half-maximal effect.

SMILES	GLP1R inv ag	GLP-1R agonist	TGFb inhibitor	ATXN2 expr inh	S2 tox	HepG2 viability
Cc1ccccc1CC1CCN(CCCNC(=O)Nc2ccccc2)CC1	10µM*	-3%	2%	/	i	-26%
Cc1nc(C(=O)NCC(=O)O)c(O)c2ccc(Oc3ccccc3)cc12	/	/	/	23%	/	/
Cc1ccc(S(=O)(=O)C(CNC(=O)COc2ccccc2)c2ccco2)cc1 (stereo not given)	8%	/	-24%	/	/	-17%
CC(Oc1ccc(F)cc1)C(=O)Nc1nc(-c2ccccn2)cs1 (stereo not given)	10µM*	10%	?	7.9µM*	?	10%
Cc1cccnc1-c1cccc2c1OC(CNC(=O)C(=O)c1ccccc1)C2 (stereo not given)	/	/	/	/	i	/
CC(C)CCn1cnc2c(oc3nc4c(cc32)CCCC4)c1=O	8.9µM*	-7%	-12%	-17%	?	-7%
CCc1ccc(C(=O)Nc2cccc(-c3nc4cc(C(C)C)ccc4o3)c2)cc1	11%	-1%	-1%	33%	i	-7%
COCCN1CCN(C(=O)c2cnn(-c3nccc(-c4cc5ccccc5o4)n3)c2C2CC2)CC1	/	/	/	/	i	/
Oc1c(N=Nc2ccccn2)ccc2ccccc12	?	-17%	6.3µM*	7.9µM*	10µM*	-44%
CCN1CCN(c2ccc(S(=O)(=O)N3CCOCC3)cc2NC(=O)C2CCC(C(C)(C)C)CC2)CC1 (stereo not given)	?	11%	?	/	i	20µM*
COc1ccc(COC(=O)c2ccc(Cl)c(S(=O)(=O)N3CC(C)OC(C)C3)c2)cc1 (stereo not given)	8.9µM*	4%	-7%	-16%	i	2%
Cc1cccc(C(=O)N2CCC(=O)N([C@H](COCc3cccc(C(F)(F)F)c3)Cc3ccccc3)CC2)c1	11µM*	0%	/	?	32µM*	/
CN(C)CCNC(=O)c1ccc2c(c1)N(Cc1c(F)cccc1Cl)C(=O)c1ccccc1S2	?	0%	?	22µM*	i	-67%
COc1cc2c(cc1OC)-c1cc(Nc3ccccc3)nc(=O)n1CC2	188%	31%	20%	29%	?	14%
CC(=O)C1=C(c2cccc([N+](=O)[O-])c2)N(C(C)=O)n2c(C)nnc2S1	?	-7%	11µM*	?	?	11µM*
CC(=O)Nc1ccc(Sc2ccc([N+](=O)[O-])o2)cc1	?	-6%	?	?	?	20µM*
CN(C)c1ccc(CN(CC2CCCO2)C(=O)COc2ccc(Cl)cc2)cc1 (stereo not given)	-19%	/	-19%	/	/	-13%
COc1ccc(Cl)cc1NC(=O)NC1CCCCC1	?	-1%	7%	-15%	i	-5%
COc1ccc(-c2[nH]c(-c3ccc(F)cc3)nc2SCC(=O)NC2CCCC2)cc1	7.9µM*	4%	?	2%	?	-22%
COc1ccc(-c2ccc(C3C4C=CCC(C)C4C(=O)N3Cc3ccccc3)c(F)c2)cc1C (stereo not given)	/	/	4%	/	/	6%
Cc1cc(C)n(CC(=O)N2CCC(n3c(C(C)C)nc4cccnc43)CC2)n1	/	/	/	/	i	/
CCc1ccc(S(=O)(=O)NCc2cccn2Cc2cccc(C)c2)cc1	?	/	?	?	?	-100%
Cc1ccc(S(=O)(=O)N2[C@@H](c3ccc(C(C)(C)C)cc3)C(C(=O)O)=CC[C@H]2c2ccc(C(C)C)cc2)cc1	3.2µM*	-3%	?	?	?	-88%
COc1ccc(C)cc1NC(=O)CSc1ccc(-c2ccccn2)nn1	?	9%	?	14µM*	?	0%
Cc1ccc(C(C)C)c(OCC(=O)NCC2(N3CCOCC3)CCCCC2)c1	?	/	?	/	/	-99%
SMILES	GLP1R inv ag	GLP-1R agonist	TGFb inhibitor	ATXN2 expr inh	S2 tox	HepG2 viability
COc1ccc(C(=O)N(c2ccc(C)cc2)S(=O)(=O)c2ccc(C)cc2)cc1	3.2µM*	/	-3%	-17%	?	-12%
CCOC(=O)c1c(-c2ccc(C)cc2)csc1NC(=O)c1ccc(N2C(=O)CCC2=O)cc1	-14%	2%	-3%	-5%	i	-12%
Cc1occc1C(=O)Nc1cccc(-c2nc(CNC(=O)c3ccc(N4CCCCC4)cc3)c(C)o2)c1	/	/	/	/	i	/
CC1Cc2cc(S(=O)(=O)CCC(=O)Nc3ccc(Cl)cc3F)ccc2N1C(=O)C1CC1 (stereo not given)	-15%	/	?	/	/	-13%
COc1ccc(OC)c(CN2C[C@H](Sc3ccc(F)cc3)C[C@H]2C(=O)N(C)C)c1	/	/	/	/	i	/
Cc1cc(C)cc(NC(=S)N(Cc2ccc(Cl)cc2)Cc2ccc(C(=O)O)cc2)c1	?	8%	-14%	-16%	i	-13%
CCOc1cccc(CN2CCC(n3nccc3NC(=O)CCCc3ccccc3)CC2)c1	10µM*	17%	?	?	?	-33%
Cc1cc(NC(=O)CCS(=O)(=O)c2nc(-c3ccccc3)cc(C(F)(F)F)n2)no1	?	-26%	?	?	20µM*	-105%
COc1cccc(C(=O)NNC2=C(C(=O)C(F)(F)F)CCC2)c1	?	8%	?	-32%	i	4µM*
COc1ccc(C(=O)O/N=C(\N)Cc2ccc(Cl)cc2)cc1OC	7.9µM*	8%	-5%	-18%	?	-40%
O=C(COc1ccc(Cl)cc1Br)NC(=O)NC1CCCC1	10µM*	2%	-19%	80%	i	1%
CCn1c(=O)c2cc(C(=O)N(C)CC(OC)OC)sc2c2ccccc21	-19%	4%	4%	/	i	-39%
COc1c(CC=C(C)C)cc(C2CC(=O)c3c(O)cc(O)cc3O2)c(CC=C(C)C)c1O (stereo not given)	?	11%	?	?	?	-111%
COc1ccc(CNCC(O)(c2ccccc2)c2ccc(Cl)cc2)cc1 (stereo not given)	-5%	1%	?	?	i	16µM*
CCS(=O)(=O)N1CCc2cc(C(=O)N3CCN(c4cccc(C(F)(F)F)c4)CC3)ccc21	?	/	11µM*	?	?	-32%
